# Records with an inconclusive call do not appear. Active and inactive are the calls of the source. Rule for the calls, unless noted: active = hit-call score of the fitted dose curve at least 0.9, where 1 is the maximum; inactive = score below 0.9.
# How the values were obtained:
# [1] = target: Oxysterols receptor LXR-alpha (Homo sapiens) (UniProt Q13133); experiment: ATG_LXRa_TRANS: Attagene TRANS-FACTORIAL HepG2 Assay for human Liver X Receptor alpha (LXRa) (AID 2282980; active = hit-call score of the fitted dose curve at least 0.9, where 1 is the maximum); settings: HepG2 Attagene TRANS reporter, LXRa transactivation
# Sequence of Oxysterols receptor LXR-alpha (Homo sapiens) (Q13133 whole entry, looked up, the tested form may be a part): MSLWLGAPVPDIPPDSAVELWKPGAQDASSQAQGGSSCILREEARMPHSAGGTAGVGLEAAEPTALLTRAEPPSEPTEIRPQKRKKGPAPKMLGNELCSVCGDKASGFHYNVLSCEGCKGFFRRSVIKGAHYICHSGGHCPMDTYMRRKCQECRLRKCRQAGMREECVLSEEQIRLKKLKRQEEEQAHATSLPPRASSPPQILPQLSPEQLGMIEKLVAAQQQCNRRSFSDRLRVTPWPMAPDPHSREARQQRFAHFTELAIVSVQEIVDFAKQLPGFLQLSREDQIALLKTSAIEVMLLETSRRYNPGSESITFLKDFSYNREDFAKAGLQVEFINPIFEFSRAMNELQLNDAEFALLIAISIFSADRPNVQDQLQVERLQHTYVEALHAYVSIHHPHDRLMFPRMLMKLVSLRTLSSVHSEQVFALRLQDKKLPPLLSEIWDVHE
# Outline: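 In this multiplexed TRANS system, compounds act on HepG2 cells carrying GAL4-UAS reporter units and a receptor-GAL4 fusion for 24 h. Induced reporter RNA is amplified, fluorescently labelled and sized by capillary electrophoresis, with DMSO as baseline.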
# [2] = target: Oxysterols receptor LXR-beta (Homo sapiens) (UniProt P55055); experiment: ATG_LXRb_TRANS: Attagene TRANS-FACTORIAL HepG2 Assay for human Liver X Receptor beta (LXRb) (AID 2282981; active = hit-call score of the fitted dose curve at least 0.9, where 1 is the maximum); settings: HepG2 Attagene TRANS GAL4-LXRb reporter, mRNA
# Sequence of Oxysterols receptor LXR-beta (Homo sapiens) (P55055 whole entry, looked up, the tested form may be a part): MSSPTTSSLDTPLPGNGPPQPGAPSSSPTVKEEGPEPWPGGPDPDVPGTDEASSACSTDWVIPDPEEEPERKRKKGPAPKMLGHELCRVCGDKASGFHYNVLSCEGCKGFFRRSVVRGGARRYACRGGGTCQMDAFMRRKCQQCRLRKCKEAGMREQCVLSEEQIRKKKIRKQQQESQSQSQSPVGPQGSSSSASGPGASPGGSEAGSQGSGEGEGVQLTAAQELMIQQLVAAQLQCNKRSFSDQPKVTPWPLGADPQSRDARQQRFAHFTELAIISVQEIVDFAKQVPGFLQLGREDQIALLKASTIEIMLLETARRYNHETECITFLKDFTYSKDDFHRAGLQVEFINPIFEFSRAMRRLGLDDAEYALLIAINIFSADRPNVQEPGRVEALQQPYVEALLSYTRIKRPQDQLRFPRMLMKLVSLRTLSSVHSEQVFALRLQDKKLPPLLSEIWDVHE
# Outline: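 Transient transfection HepG2 (multiplexed RTUs, GAL4-UAS); NR-Gal4 chimera; 24 h exposure; RNA → RT-PCR → 6-FAM primer extension → HpaI → CE; increase vs DMSO.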
# [3] = ATG_M_06_TRANS: Attagene TRANS-FACTORIAL HepG2 Assay for M06 Transcription Factor (Internal Marker) (AID 2282983; active = hit-call score of the fitted dose curve at least 0.9, where 1 is the maximum;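 note: reporter transcript level by RT-PCR then capillary electrophoresis fluorescence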); settings: HepG2 Attagene TRANS M06 internal marker reporter
# Outline: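 Internal-marker background readout from a multiplexed TRANS reporter system in HepG2; 24 h dosing; mRNA induction quantified by RT-PCR plus capillary electrophoresis fluorescence; DMSO as negative control and baseline.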
# [4] = ATG_M_32_TRANS: Attagene TRANS-FACTORIAL HepG2 Assay for M32 Transcription Factor (Internal Marker) (AID 2282984; active = hit-call score of the fitted dose curve at least 0.9, where 1 is the maximum;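 note: transcript level of a background control reporter unit measured by RT-PCR and capillary electrophoresis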); settings: HepG2 Attagene TRANS M32 internal marker reporter
# Outline: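 Measures reporter mRNA induction in human HepG2 liver cells after 24 h chemical treatment. Transcripts from transiently transfected GAL4-UAS reporter units are amplified, fluorescently labelled and sized by capillary electrophoresis; gain of signal relative to DMSO.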
# [5] = target: Transcriptional activator Myb (Homo sapiens) (UniProt P10242); experiment: ATG_Myb_CIS: Attagene CIS-FACTORIAL HepG2 Assay for human Myeloblastosis (Myb) Proto-Oncogene Transcription Factor (AID 2282986); settings: HepG2 Attagene CIS-FACTORIAL Myb reporter transcription; actives raise or lower the signal
# Sequence of Transcriptional activator Myb (Homo sapiens) (P10242 whole entry, looked up): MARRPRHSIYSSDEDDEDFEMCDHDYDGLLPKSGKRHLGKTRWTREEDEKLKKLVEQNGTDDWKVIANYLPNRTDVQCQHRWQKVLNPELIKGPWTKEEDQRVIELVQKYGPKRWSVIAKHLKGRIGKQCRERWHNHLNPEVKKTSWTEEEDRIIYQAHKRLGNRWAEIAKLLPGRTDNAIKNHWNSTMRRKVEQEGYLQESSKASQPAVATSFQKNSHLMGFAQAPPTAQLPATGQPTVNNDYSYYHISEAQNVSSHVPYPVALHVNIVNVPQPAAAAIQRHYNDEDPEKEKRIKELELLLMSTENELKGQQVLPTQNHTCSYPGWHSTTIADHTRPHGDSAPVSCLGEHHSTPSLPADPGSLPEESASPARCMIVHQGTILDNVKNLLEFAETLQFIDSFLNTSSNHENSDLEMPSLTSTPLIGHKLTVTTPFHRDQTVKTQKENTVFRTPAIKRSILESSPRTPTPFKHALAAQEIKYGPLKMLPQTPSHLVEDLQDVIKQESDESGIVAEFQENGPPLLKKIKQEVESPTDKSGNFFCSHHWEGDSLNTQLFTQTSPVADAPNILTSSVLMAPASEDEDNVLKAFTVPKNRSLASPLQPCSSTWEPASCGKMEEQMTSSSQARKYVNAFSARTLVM
# Outline: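 HepG2 cells were transiently transfected with cis-regulated multiple reporter transcription units reflecting endogenous Myb activity, then exposed to compound for 24 hours. Reporter mRNA was measured by RT-PCR with capillary electrophoresis; bidirectional fitting versus DMSO baseline.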
# [6] = ATG_NFI_CIS: Attagene CIS-FACTORIAL HepG2 Assay for human Nuclear Factor I (NFI) (AID 2282989); settings: HepG2 cis-regulatory reporter, NFI response element transcription; actives raise or lower the signal
# Outline: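 Cells: human liver HepG2, transiently transfected with promoter-regulated reporter transcription units. Exposure 24 h. Detection: fluorescent RT-PCR products separated by capillary electrophoresis, normalised to DMSO negative control.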
# [7] = target: Myc proto-oncogene protein (Homo sapiens) (UniProt P01106); experiment: ATG_Myc_CIS: Attagene CIS-FACTORIAL HepG2 Assay for human Myelocytomatosis (Myc) Proto-Oncogene Transcription Factor (AID 2282990); settings: HepG2, Attagene cis-reporter transcription factor activity; actives raise or lower the signal
# Sequence of Myc proto-oncogene protein (Homo sapiens) (P01106 whole entry, looked up): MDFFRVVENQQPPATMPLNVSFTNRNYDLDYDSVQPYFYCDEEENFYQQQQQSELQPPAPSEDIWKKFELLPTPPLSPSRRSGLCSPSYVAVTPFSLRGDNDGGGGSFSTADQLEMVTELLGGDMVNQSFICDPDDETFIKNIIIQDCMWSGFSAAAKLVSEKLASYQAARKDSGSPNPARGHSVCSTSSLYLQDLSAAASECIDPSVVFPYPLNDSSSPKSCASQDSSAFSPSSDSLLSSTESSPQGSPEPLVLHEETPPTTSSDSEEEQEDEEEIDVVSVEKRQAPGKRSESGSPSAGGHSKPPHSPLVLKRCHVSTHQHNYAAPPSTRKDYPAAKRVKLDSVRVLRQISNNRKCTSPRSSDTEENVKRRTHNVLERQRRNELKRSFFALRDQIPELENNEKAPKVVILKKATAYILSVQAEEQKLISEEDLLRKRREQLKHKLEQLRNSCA
# Outline: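 HepG2, transient MRTU transfection (cis promoters, endogenous TFs); 24 h dosing; TriZol RNA → oligo(dT) RT → PCR → 6-FAM primer extension → HpaI cut → CE. Bidirectional fit vs DMSO.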
# [8] = ATG_NRF2_ARE_CIS: Attagene CIS-FACTORIAL HepG2 Assay for human Nuclear Factor Erythroid 2 Related Factor 2 (NFR2) response to Antioxidant Response Elements (ARE) (AID 2282992); settings: HepG2 Attagene ARE/NRF2 reporter, transcription factor activity; actives raise or lower the signal;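 for AC50: reporter mRNA level measured by RT-PCR and capillary electrophoresis fluorescence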
# Outline: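 HepG2 cells transiently transfected with multiplexed cis-element reporter constructs, 24 h after chemical dosing; reporter mRNA quantified by RT-PCR, fluorescent primer extension, HpaI digestion and capillary electrophoresis. Bidirectional fit relative to DMSO.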
# [9] = ATG_Oct_MLP_CIS: Attagene CIS-FACTORIAL HepG2 Assay for human Octamer-Binding Transcription Factor (Oct) (AID 2282993); settings: HepG2 Attagene cis-factorial Oct reporter, mRNA; actives raise or lower the signal
# Outline: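 HepG2, transient MRTU transfection, cis promoter elements; 24 h dosing; RT-PCR/CE fluorescence read-out of reporter mRNA; fit both directions vs DMSO.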
# [10] = target: Cellular tumor antigen p53 (Homo sapiens) (UniProt P04637); experiment: ATG_p53_CIS: Attagene CIS-FACTORIAL HepG2 Assay for human p53 Transcription Factor (AID 2282994); settings: HepG2 p53 cis-element reporter, Attagene mRNA; actives raise or lower the signal
# Sequence of Cellular tumor antigen p53 (Homo sapiens) (P04637 whole entry, looked up): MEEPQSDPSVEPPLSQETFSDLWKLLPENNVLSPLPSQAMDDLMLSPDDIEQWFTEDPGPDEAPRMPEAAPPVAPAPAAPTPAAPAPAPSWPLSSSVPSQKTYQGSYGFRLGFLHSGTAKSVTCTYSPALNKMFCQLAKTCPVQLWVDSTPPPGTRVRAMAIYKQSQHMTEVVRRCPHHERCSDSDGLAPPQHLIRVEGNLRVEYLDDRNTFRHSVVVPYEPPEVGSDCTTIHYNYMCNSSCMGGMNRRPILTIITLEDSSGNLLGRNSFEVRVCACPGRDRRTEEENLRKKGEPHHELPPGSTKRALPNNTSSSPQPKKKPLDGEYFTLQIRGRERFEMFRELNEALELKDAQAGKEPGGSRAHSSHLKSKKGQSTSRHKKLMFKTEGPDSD
# Outline: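 HepG2 cells transiently transfected with cis-regulated multiple reporter transcription units, dosed 24 h. Reporter mRNA measured by RT-PCR, 6-FAM primer extension, HpaI digestion and capillary electrophoresis; bidirectional fit relative to DMSO.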
# [11] = BSK_3C_TissueFactor: BioMAP Diversity Plus: 3C Assay for Tissue Factor Biomarker Activity (AID 2282997); settings: BioMAP 3C HUVEC, tissue factor biomarker readout; actives raise or lower the signal
# Outline: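 Endothelial monolayers (human umbilical vein, primary) are dosed, incubated 24 h, and assayed for Tissue Factor by ELISA; DMSO serves as negative control for bidirectional fitting.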
# [12] = BSK_3C_uPAR: BioMAP Diversity Plus: 3C Assay for Urokinase-type plasminogen activator receptor (uPAR) Biomarker Activity (AID 2282998); settings: BioMAP 3C HUVEC, uPAR biomarker ELISA; actives raise or lower the signal
# Outline: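 A multiplexed primary-cell system built on human umbilical vein endothelium was used, with chemical present for 24 h before reading. Cell-surface uPAR was detected by ELISA; signal change in either direction counted against DMSO.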
# [13] = BSK_3C_VCAM1: BioMAP Diversity Plus: 3C Assay for Vascular cell adhesion molecule 1 (VCAM1) Biomarker Activity (AID 2282999); settings: BioMAP 3C HUVEC, VCAM1 ELISA, cytokine-stimulated; actives raise or lower the signal
# Outline: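 Endothelial cells from human umbilical vein are treated with test chemical. At 24 h, VCAM-1 is measured by ELISA, and responses in either direction are fitted relative to DMSO.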
# [14] = BSK_4H_Eotaxin3: BioMAP Diversity Plus: 4H Assay for Eotaxin 3 Biomarker Activity (AID 2283000); settings: primary human endothelial cells (HUVEC); actives raise or lower the signal;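 note: CCL26 protein level quantified by ELISA in parallel with SRB cytotoxicity check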
# Outline: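 ELISA quantitation of CCL26 (Eotaxin-3) protein from chemically dosed human vascular endothelial cells at 24 h; increases and decreases both scored relative to DMSO-treated baseline.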
# [15] = target: Bile acid receptor (Homo sapiens) (UniProt Q96RI1); experiment: ATG_FXR_TRANS: Attagene TRANS-FACTORIAL HepG2 Assay for Farnesoid X Receptor (FXR) (AID 2282979; active = hit-call score of the fitted dose curve at least 0.9, where 1 is the maximum;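 note: hits raise reporter mRNA above DMSO so AC50 marks FXR activation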); settings: HepG2 Attagene TRANS FXR-GAL4 reporter transcription
# Sequence of Bile acid receptor (Homo sapiens) (Q96RI1 whole entry, looked up, the tested form may be a part): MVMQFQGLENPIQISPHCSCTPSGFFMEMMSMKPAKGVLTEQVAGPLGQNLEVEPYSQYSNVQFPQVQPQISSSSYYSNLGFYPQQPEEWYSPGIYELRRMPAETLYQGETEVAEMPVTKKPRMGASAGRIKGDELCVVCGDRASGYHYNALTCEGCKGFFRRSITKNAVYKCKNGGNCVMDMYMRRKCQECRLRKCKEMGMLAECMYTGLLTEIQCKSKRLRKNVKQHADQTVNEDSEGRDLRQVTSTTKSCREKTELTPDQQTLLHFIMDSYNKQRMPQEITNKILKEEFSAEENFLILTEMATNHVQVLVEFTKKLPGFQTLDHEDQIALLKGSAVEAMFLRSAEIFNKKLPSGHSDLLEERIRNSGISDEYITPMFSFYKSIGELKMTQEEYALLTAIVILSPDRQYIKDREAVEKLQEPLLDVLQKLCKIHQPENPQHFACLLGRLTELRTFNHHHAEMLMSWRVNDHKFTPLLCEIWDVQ
# Outline: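 After 24 h chemical treatment of transfected HepG2 cells, GAL4-UAS reporter transcripts driven by an exogenous FXR-GAL4 fusion were measured by RT-PCR and capillary electrophoresis. Increases over DMSO were fitted.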
# [16] = target: Nuclear receptor subfamily 4 group A member 2 (Homo sapiens) (UniProt P43354); experiment: ATG_NURR1_TRANS: Attagene TRANS-FACTORIAL HepG2 Assay for human Nuclear Receptor Related Protein 1 (NURR1) (AID 2282985; active = hit-call score of the fitted dose curve at least 0.9, where 1 is the maximum); settings: HepG2 Attagene TRANS reporter, mRNA readout
# Sequence of Nuclear receptor subfamily 4 group A member 2 (Homo sapiens) (P43354 whole entry, looked up, the tested form may be a part): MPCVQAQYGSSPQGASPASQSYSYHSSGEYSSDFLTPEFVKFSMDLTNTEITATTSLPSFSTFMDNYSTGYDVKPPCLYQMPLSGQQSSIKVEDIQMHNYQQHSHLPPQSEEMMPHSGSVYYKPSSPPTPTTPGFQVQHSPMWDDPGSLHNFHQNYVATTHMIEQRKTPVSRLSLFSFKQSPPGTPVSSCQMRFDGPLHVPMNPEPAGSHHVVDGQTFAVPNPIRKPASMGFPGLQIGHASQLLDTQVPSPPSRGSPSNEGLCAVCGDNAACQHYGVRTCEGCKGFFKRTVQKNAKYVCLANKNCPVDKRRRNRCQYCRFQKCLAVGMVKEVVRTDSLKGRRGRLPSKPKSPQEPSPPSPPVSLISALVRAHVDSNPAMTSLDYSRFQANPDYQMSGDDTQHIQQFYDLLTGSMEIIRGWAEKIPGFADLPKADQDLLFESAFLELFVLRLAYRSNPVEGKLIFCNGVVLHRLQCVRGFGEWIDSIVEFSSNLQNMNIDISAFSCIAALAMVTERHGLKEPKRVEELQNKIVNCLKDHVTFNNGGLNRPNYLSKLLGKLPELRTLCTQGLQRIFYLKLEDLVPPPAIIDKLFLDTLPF
# Outline: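 Transient transfection of HepG2, human liver cells, with multiple GAL4-UAS reporter transcription units. Cells dosed 24 h, RNA isolated, reverse-transcribed, PCR-amplified, FAM-labelled, HpaI-digested, sized by capillary electrophoresis. DMSO served as negative control.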
# [17] = ATG_NF_kB_CIS: Attagene CIS-FACTORIAL HepG2 Assay for human Nuclear Factor Kappa B (NF-kB) (AID 2282991); settings: HepG2 Attagene cis-factorial NF-kB reporter mRNA; actives raise or lower the signal
# Outline: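 HepG2 cells transiently transfected with multiplexed cis-element reporter units measuring endogenous transcription factor activity; reporter mRNA read 24 h after dosing by RT-PCR, fluorescent labelling, HpaI digestion and capillary electrophoresis. Bidirectional fit against DMSO baseline.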
# [18] = target: Glucocorticoid receptor (Homo sapiens) (UniProt P04150); experiment: ATG_GR_TRANS: Attagene TRANS-FACTORIAL HepG2 Assay for human Glucocorticoid Receptor (GR) (AID 2282978; active = hit-call score of the fitted dose curve at least 0.9, where 1 is the maximum;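 note: activators score as hits since higher reporter transcript over DMSO is fitted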); settings: HepG2 Attagene TRANS GR reporter, mRNA transcription
# Sequence of Glucocorticoid receptor (Homo sapiens) (P04150 whole entry, looked up, the tested form may be a part): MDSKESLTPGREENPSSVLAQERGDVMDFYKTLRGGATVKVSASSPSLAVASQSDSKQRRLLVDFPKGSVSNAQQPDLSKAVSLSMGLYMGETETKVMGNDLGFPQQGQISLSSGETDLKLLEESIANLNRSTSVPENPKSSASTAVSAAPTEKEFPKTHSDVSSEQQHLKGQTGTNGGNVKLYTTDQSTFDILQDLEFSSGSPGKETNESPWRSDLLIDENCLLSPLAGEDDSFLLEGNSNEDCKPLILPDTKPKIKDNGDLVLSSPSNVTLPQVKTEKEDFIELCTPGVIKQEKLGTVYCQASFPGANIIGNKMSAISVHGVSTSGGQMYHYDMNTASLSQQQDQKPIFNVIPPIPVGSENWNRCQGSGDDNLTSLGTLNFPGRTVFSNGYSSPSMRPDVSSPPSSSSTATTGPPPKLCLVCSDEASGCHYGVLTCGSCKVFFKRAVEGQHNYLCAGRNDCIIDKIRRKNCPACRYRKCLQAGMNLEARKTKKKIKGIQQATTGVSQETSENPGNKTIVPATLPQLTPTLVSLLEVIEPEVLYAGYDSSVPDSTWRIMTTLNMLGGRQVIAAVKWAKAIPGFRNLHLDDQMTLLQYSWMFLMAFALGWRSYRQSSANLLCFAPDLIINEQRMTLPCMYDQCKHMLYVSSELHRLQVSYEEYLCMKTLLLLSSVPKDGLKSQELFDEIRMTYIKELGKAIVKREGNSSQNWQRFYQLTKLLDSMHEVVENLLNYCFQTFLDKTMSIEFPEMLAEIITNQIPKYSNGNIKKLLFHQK
# Outline: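 HepG2 cells transiently transfected with multiplexed reporter units in which chimeric NR-GAL4 proteins drive GAL4-UAS reporters; 24 h compound exposure. Reporter mRNA measured by RT-PCR, 6-FAM labelling, HpaI digestion and capillary electrophoresis; gain-of-signal fitted versus DMSO.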
# [19] = target: Nuclear respiratory factor 1 (Homo sapiens) (UniProt Q16656); experiment: ATG_NRF1_CIS: Attagene CIS-FACTORIAL HepG2 Assay for human Nuclear Respiratory Factor 1 (NRF1) Orphan Gene (AID 2282987); settings: HepG2 NRF1 cis-element reporter, Attagene multiplex; actives raise or lower the signal
# Sequence of Nuclear respiratory factor 1 (Homo sapiens) (Q16656 whole entry, looked up): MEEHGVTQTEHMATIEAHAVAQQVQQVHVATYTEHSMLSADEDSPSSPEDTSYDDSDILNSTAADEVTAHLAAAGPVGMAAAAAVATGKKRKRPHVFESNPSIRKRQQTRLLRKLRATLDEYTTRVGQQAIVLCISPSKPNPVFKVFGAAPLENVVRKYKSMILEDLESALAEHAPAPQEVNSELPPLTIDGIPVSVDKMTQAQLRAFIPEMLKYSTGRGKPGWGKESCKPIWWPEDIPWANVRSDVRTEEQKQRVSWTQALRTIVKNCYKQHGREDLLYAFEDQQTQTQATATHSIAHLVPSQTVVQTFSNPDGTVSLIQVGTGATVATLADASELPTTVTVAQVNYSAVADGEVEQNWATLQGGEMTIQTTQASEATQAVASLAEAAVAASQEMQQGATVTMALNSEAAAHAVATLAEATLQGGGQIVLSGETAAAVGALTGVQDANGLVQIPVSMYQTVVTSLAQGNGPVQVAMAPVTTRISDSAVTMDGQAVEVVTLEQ
# Outline: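 HepG2 cells transiently transfected with multiple reporter transcription units under cis-regulatory promoter control, so endogenous transcription-factor activity is read. After 24 h compound exposure, reporter mRNA quantified by RT-PCR, fluorescent labelling, HpaI digestion and capillary electrophoresis; bidirectional fitting versus DMSO.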
structure (smiles),measurement,setting,value
FC(F)(F)C(F)(F)C(F)(F)C(F)(F)C(F)(F)C(F)(F)CCI,outcome,[1],inactive
same,outcome,[2],inactive
same,outcome,[3],inactive
same,outcome,[4],inactive
same,outcome,[5],inactive
same,outcome,[6],inactive
same,outcome,[7],inactive
same,outcome,[8],inactive
same,outcome,[9],inactive
same,outcome,[10],inactive
same,outcome,[11],inactive
same,outcome,[12],inactive
same,outcome,[13],inactive
same,outcome,[14],inactive
Nc1ccc(S(=O)(=O)c2ccc(N)cc2)cc1,outcome,[15],inactive
same,outcome,[1],inactive
same,outcome,[2],inactive
same,outcome,[3],inactive
same,outcome,[4],inactive
same,outcome,[16],inactive
same,outcome,[6],inactive
same,outcome,[17],inactive
same,outcome,[8],inactive
same,outcome,[9],inactive
same,outcome,[10],inactive
same,outcome,[11],inactive
same,outcome,[12],inactive
same,outcome,[13],inactive
same,outcome,[14],inactive
CC1(C)NC(=O)NC1=O,outcome,[18],inactive
same,outcome,[1],inactive
same,outcome,[2],inactive
same,outcome,[3],inactive
same,outcome,[4],inactive
same,outcome,[16],inactive
same,outcome,[5],inactive
same,outcome,[19],inactive
same,outcome,[6],inactive
same,outcome,[17],inactive
same,outcome,[8],inactive
same,outcome,[9],inactive
same,outcome,[10],inactive
same,outcome,[11],inactive
same,outcome,[12],inactive
same,outcome,[13],inactive
same,outcome,[14],inactive
Nc1ccccc1N,outcome,[18],inactive
same,outcome,[1],inactive
same,outcome,[2],inactive
same,outcome,[3],inactive
same,outcome,[4],inactive
same,outcome,[19],inactive
same,AC50,[6],46.1 µM (active)
same,outcome,[7],inactive
same,outcome,[17],inactive
same,AC50,[8],9.26 µM (active)
same,AC50,[9],29 µM (active)
same,AC50,[10],32.4 µM (active)
same,outcome,[11],inactive
same,AC50,[12],4.58 µM (active)
same,AC50,[13],11 µM (active)
same,outcome,[14],inactive
Cc1cccc(Nc2cc(Cl)nc(SCC(=O)O)n2)c1C,outcome,[18],inactive
same,outcome,[3],inactive
same,outcome,[5],inactive
same,outcome,[19],inactive
same,outcome,[6],inactive
same,outcome,[7],inactive
same,outcome,[17],inactive
same,outcome,[8],inactive
same,outcome,[9],inactive
same,outcome,[10],inactive
same,outcome,[11],inactive
same,outcome,[12],inactive
same,outcome,[13],inactive
same,outcome,[14],inactive
C[Si]1(C)O[Si](C)(C)O[Si](C)(C)O[Si](C)(C)O1,outcome,[15],inactive
same,outcome,[4],inactive
same,outcome,[16],inactive
same,outcome,[5],inactive
same,outcome,[6],inactive
same,outcome,[17],inactive
same,outcome,[8],inactive
same,outcome,[9],inactive
same,outcome,[10],inactive
same,outcome,[11],inactive
same,outcome,[12],inactive
same,outcome,[13],inactive
same,outcome,[14],inactive
CC(=O)OC/C=C(\C)CCC=C(C)C,outcome,[18],inactive
same,outcome,[4],inactive
same,outcome,[5],inactive
same,outcome,[6],inactive
same,outcome,[8],inactive
same,outcome,[9],inactive
same,outcome,[10],inactive
same,outcome,[11],inactive
same,outcome,[12],inactive
same,outcome,[13],inactive
same,outcome,[14],inactive

# Reference: PubChem BioAssay (EPA / NIEHS)
